According to the OligoGym collection:

Molecular target: RNPEPL1
Test: pooled miR-30 sensor sort-seq; sequence = guide strand
Conditions: shRNA
Further: reference of the scale not given here.

For TAGGTCTCGGTGGTGATACGGC, which sensor-assay potency score (higher = more potent) is on record?
Its sensor-assay potency score (higher = more potent) is -0.874.

With TCAGGATAGTAGTCGTTGCGGA as the sequence, how does the sensor-assay potency score (higher = more potent) read?
The sensor-assay potency score (higher = more potent) was -0.665.

With TGGCAGGAAGACAATGTCGTAC as the sequence, how does the sensor-assay potency score (higher = more potent) read?
The sensor-assay potency score (higher = more potent) was -1.01.

TTGTACTTCTCCACATAGGCTC was tested. Which sensor-assay potency score (higher = more potent) did it give?
The sensor-assay potency score (higher = more potent) was -0.15.

How did the sensor-assay potency score (higher = more potent) turn out when TACTTCTCCACATAGGCTCGGA was run?
The sensor-assay potency score (higher = more potent) was -0.423.

Which sensor-assay potency score (higher = more potent) does the source give for TACAAGAGACAGGCTGTCCTGT here?
The sensor-assay potency score (higher = more potent) was 0.345.

With TTCTCGTAGGTGAACAGGTTCA as the sequence, how does the sensor-assay potency score (higher = more potent) read?
The sensor-assay potency score (higher = more potent) was -0.738.

How did the sensor-assay potency score (higher = more potent) turn out when TCTGTGTCTGCTTCAGCCTTGC was run?
Its sensor-assay potency score (higher = more potent) is 0.0808.

How did the sensor-assay potency score (higher = more potent) turn out when TAGGTGAACAGGTTCATCAGGT was run?
Its sensor-assay potency score (higher = more potent) is 0.726.

Which sensor-assay potency score (higher = more potent) does the source give for TTCTGCGGTCCACAGCTGGAAA here?
The sensor-assay potency score (higher = more potent) was -1.5.

For TGAACTTGTACTTCTCCACATA, which sensor-assay potency score (higher = more potent) is on record?
The sensor-assay potency score (higher = more potent) was -0.899.

With TAGTACACGAAGCAGTAGCCCT as the sequence, how does the sensor-assay potency score (higher = more potent) read?
The sensor-assay potency score (higher = more potent) was -0.845.

Molecular target: ROBO3
Test: as above
Conditions: shRNA

Which sensor-assay potency score (higher = more potent) does the source give for TTGGCCATTGTCTTGAACTGGA here?
The sensor-assay potency score (higher = more potent) was -0.232.

For TTCGTTGTAATATCTGTCGTCC, which sensor-assay potency score (higher = more potent) is on record?
The sensor-assay potency score (higher = more potent) was 0.714.

How did the sensor-assay potency score (higher = more potent) turn out when TGTAGGTCCAACATTGTCCAGC was run?
The sensor-assay potency score (higher = more potent) was -0.683.

Which sensor-assay potency score (higher = more potent) does the source give for TTTCCTTTGGTCTCGCACTGGA here?
The sensor-assay potency score (higher = more potent) was -0.00997.

How did the sensor-assay potency score (higher = more potent) turn out when TAGCACAGTACTTTGCTGGCTT was run?
The sensor-assay potency score (higher = more potent) was 0.438.

With TTGGGCTTGCACCTTGATCTGG as the sequence, how does the sensor-assay potency score (higher = more potent) read?
Its sensor-assay potency score (higher = more potent) is -0.739.

How did the sensor-assay potency score (higher = more potent) turn out when TTGTCTTGAACTGGAGGTCATC was run?
Its sensor-assay potency score (higher = more potent) is -1.28.

Which sensor-assay potency score (higher = more potent) does the source give for TTCAGCTGCCGCACTCTCCCGT here?
The sensor-assay potency score (higher = more potent) was -0.447.

For TTTATAAACAAGTCTCAGGTGG, which sensor-assay potency score (higher = more potent) is on record?
The sensor-assay potency score (higher = more potent) was -0.186.

With TTGTAATATCTGTCGTCCGGGT as the sequence, how does the sensor-assay potency score (higher = more potent) read?
The sensor-assay potency score (higher = more potent) was -0.931.

For TCTTAGCACAGTACTTTGCTGG, which sensor-assay potency score (higher = more potent) is on record?
The sensor-assay potency score (higher = more potent) was -0.938.

For TTCATCTGGGTGGAGCACCCGC, which sensor-assay potency score (higher = more potent) is on record?
Its sensor-assay potency score (higher = more potent) is -0.884.

Molecular target: ROCK2
Test: as above
Conditions: shRNA

TAACTTGGCAGTCTCCAGCAGG was tested. Which sensor-assay potency score (higher = more potent) did it give?
The sensor-assay potency score (higher = more potent) was -1.05.

With TATTTTTATCTGCTAGTCGTGC as the sequence, how does the sensor-assay potency score (higher = more potent) read?
Its sensor-assay potency score (higher = more potent) is -0.412.

TCTATTGTTAGATTCCAGCTGC was tested. Which sensor-assay potency score (higher = more potent) did it give?
Its sensor-assay potency score (higher = more potent) is 0.544.

With TTCTGCTTCGAGCTGATCCTGG as the sequence, how does the sensor-assay potency score (higher = more potent) read?
The sensor-assay potency score (higher = more potent) was -0.437.

With TTTTCTGACATTTTTAGTGTGT as the sequence, how does the sensor-assay potency score (higher = more potent) read?
Its sensor-assay potency score (higher = more potent) is 0.278.

With TTTCTAACTGTCTTAATGCTGA as the sequence, how does the sensor-assay potency score (higher = more potent) read?
The sensor-assay potency score (higher = more potent) was -0.42.

TTTTGCTGTATCTTCATTGAAG was tested. Which sensor-assay potency score (higher = more potent) did it give?
The sensor-assay potency score (higher = more potent) was -0.765.

Which sensor-assay potency score (higher = more potent) does the source give for TAAAGCATTGGTTTCATCCAGT here?
Its sensor-assay potency score (higher = more potent) is 0.0253.

With TAGATGTCCATGTTTATCCAAG as the sequence, how does the sensor-assay potency score (higher = more potent) read?
The sensor-assay potency score (higher = more potent) was -1.07.

With TTTATCTGCTAGTCGTGCCTTT as the sequence, how does the sensor-assay potency score (higher = more potent) read?
Its sensor-assay potency score (higher = more potent) is 0.209.

For TTGAGAAATACTGTTCTGCTTC, which sensor-assay potency score (higher = more potent) is on record?
Its sensor-assay potency score (higher = more potent) is 0.537.

Molecular target: ROPN1
Test: as above
Conditions: shRNA

Which sensor-assay potency score (higher = more potent) does the source give for AACTGGAAGGTGCTGAACGGGA here?
The sensor-assay potency score (higher = more potent) was -0.696.

Which sensor-assay potency score (higher = more potent) does the source give for TCTGAAGTACAATCATCTCTGT here?
Its sensor-assay potency score (higher = more potent) is 0.301.

With TATGGTCACATGATAAGACCTC as the sequence, how does the sensor-assay potency score (higher = more potent) read?
Its sensor-assay potency score (higher = more potent) is -0.256.

Which sensor-assay potency score (higher = more potent) does the source give for TCACTGTGATTATACCATCAGG here?
The sensor-assay potency score (higher = more potent) was -1.52.
